# Bioassay records from PubChem.
# Sampled rows, rich in hits. Any-hit rate of the full collection: about 17%.
# TGFb SMAD3 inh = TGF-b pathway inhibition | Potency, µM (series often up to 46.1 µM), for the others: at the highest dose activity, negative = inhibition, most hits filed as inhibitors | AID 588855 | actives 1.2% (n = 410,000) | HepG2 CAGA-GFP TGF-b/SMAD3 reporter, GFP fluorescence, 18 h; TGF-beta stimulated, 500 pg/mL final; further: on the % scale 0 is the no-effect control and ±100 the full control effect; nearly all actives have a fitted effect of over 65% in size
#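 Read-out: total well GFP (ex488/em500-530) summed from mean per-cell fluorescence. Cells: HEPG2 CAGA-GFP, 1% FBS DMEM, 18 h at 37 degrees C with 500 pg/mL final TGF-beta. Unstimulated wells served as the full-inhibition control; stimulated DMSO wells = 0%.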
# HT1080NT lethal = kills 2HG-producing HT-1080-NT fibrosarcoma cells; HT-1080-NT fibrosarcoma viability, CellTiter-Glo ATP luminescence, 48 h; Potency, µM (series often up to 46.1 µM), for the others: at the highest dose activity, negative = less viability, most hits filed as cytotoxic; actives 1.6% (n = 360,000); AID 686970;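 further: NT is the 2HG producing partner of a matched IDH1 knockdown line; 0% = DMSO-treated cells and -100% = media-only wells without cells; nearly all actives have a fitted effect of over 55% in size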
#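 Fibrosarcoma NT cells, 750 per well in 5% FBS RPMI, were exposed to compound for 48 hours. Viability: CellTiter-Glo luminescence.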
# HepG2 viability = HepG2 cytotoxicity, counter-screen for TGF-b inhibitors. actives 0.76% (n = 410,000). Potency, µM (titrated, usually from 46.1 µM), without a hit: top-dose activity change, negative = cytotoxicity, usual class: cytotoxic. HepG2 CAGA-GFP viability, ATP luminescence, 18 h
#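 CellTiter-Glo luminescence gave cytotoxicity after 18 hours at 37 degrees C. The cells were HepG2 CAGA-GFP in 1% FBS DMEM, stimulated with 500 pg/mL TGF-beta after compound addition. %Activity was normalised to no-cell wells (complete cell-killing) and DMSO (no toxicity), and curves were fitted and classified.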
# TDP1 cell noCPT = qHTS for Inhibitors of human tyrosyl-DNA phosphodiesterase 1 (TDP1): qHTS in cells in absence of CPT; DT40 Tdp1-/- hTDP1 cells, no CPT, ATP luminescence, 48 h; Potency, µM (series often up to 46.2 µM), without a hit: at the highest dose activity change, negative = growth inhibition, hits mostly inhibitors; actives 15% (n = 420,000); AID 686978, 2013; further: on the % scale 0 is the no-effect control and ±100 the full control effect; nearly all actives have a fitted effect of over 55% in size
#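 Growth of hTDP1-complemented DT40 Tdp1-knockout cells is measured by ATP luminescence after at least 48 hr compound exposure at 37 °C, with DMSO substituting for the 20 nM CPT used in the parallel screen.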
# TDP1 cell CPT = growth inhibition of DT40 Tdp1-/-;hTDP1 cells with camptothecin (screen for TDP1 inhibitors); Potency, µM (doses to about 46.2 µM), for the others: at the highest dose activity change, negative = growth inhibition, actives largely listed as inhibitors; chicken DT40 Tdp1-/-;hTDP1 cells + 20 nM CPT, ATP luminescence, 48 h; actives 12% (n = 420,000); further: on the % scale 0 is the no-effect control and ±100 the full control effect; nearly all actives have a fitted effect of over 55% in size
#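 Chicken DT40 Tdp1-/- cells stably complemented with human TDP1 were seeded at 400 cells/well in medium containing 20 nM camptothecin, exposed to pin-transferred compounds, and grown at 37 °C for at least 48 hr. Viability was read as ATP luminescence.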
# HT1080 IDH1KD tx = HT-1080 IDH1 knockdown cell toxicity (counter line). HT-1080 IDH1 knockdown viability, ATP luminescence, 48 h. Potency, µM (top dose mostly 46.1 µM), for the others: at the highest dose activity, negative = toxicity, most hits filed as cytotoxic. actives 2% (n = 360,000);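 further: 0% = DMSO wells and -100% = cell-free medium wells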
#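 Using the IDH1-knockdown HT-1080 line run in the same batch and compound series as the NT line, viability after 48 h at 37 °C was determined by CellTiter-Glo luminescence and expressed as % activity.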
# Starred values were filed as active, the others as inactive; ? = inconclusive; . = not tested or not shown; [ ] = remark or other dose. The call rests on the fitted dose curve; in most records, active means well fitted curve in the direction sought with a large enough effect; inconclusive means small, poorly fitted or top-dose-only effect, or another doubt; inactive means no such curve, though single readings can be large; an effect the other way counts as inactive or inconclusive. Potency means the concentration at half of the fitted maximal effect.
SMILES,TGFb SMAD3 inh,HT1080NT lethal,HepG2 viability,TDP1 cell noCPT,TDP1 cell CPT,HT1080 IDH1KD tx
COc1ccc(-c2c(C)c3ccc(O)c(CN4CCCC(C)C4)c3oc2=O)cc1OC (configuration not stated),-9%,.,-13%,-23%,-17%,.
O=C(CCC(=O)c1cccs1)NCc1ccccc1Cl,6%,0%,-18%,-1%,0%,0%
CC1(C)CC2(CCO1)OC(=O)CC2C(=O)NCc1ccccc1 (configuration not stated),9%,2%,6%,-5%,-4%,7%
CC(=O)c1cccc(NC(=O)c2sc3nc4n(c(=O)c3c2C)CCCCC4)c1,14%,0%,-8%,23µM*,?,0%
CCCn1ccc2c(OCC(=O)Nc3ccc(NC(C)=O)cc3)cccc2c1=O,7%,-3%,-12%,?,?,-1%
COc1ccccc1N1CCN(C(=O)c2cccc(C(=O)N3CCN(c4ccccc4OC)CC3)c2)CC1,-7%,-3%,-20%,?,?,-6%
CCc1ccc(N/C(N)=N/c2nc(CSc3ccccn3)cc(=O)[nH]2)cc1,10%,-1%,-4%,16µM*,15µM*,-5%
C/C(CC(=O)Nc1cccc(Cl)c1)=N\NC(=O)Cc1ccc(Cl)cc1,-16%,-19%,-33%,-30%,-21%,?
O=C(Nc1ccc(-c2nc3cc(NC(=O)c4ccc(F)cc4)ccc3o2)cc1)c1ccc(F)cc1,-1%,.,-45%,-2%,23%,.
COc1ccc(Nc2ncc(C(=O)N3CCN(c4cccc(Cl)c4)CC3)c3ccccc23)cc1,-6%,.,-27%,4.6µM*,15µM*,.
CCC(=O)N(C)C[C@H]1Oc2ncc(C#Cc3ccncc3)cc2C(=O)N([C@@H](C)CO)C[C@@H]1C,15%,7%,6%,-5%,27%,3%
O=C(NCC1(N2CCCCC2)CCCC1)c1cnn(-c2nccc(-c3cccs3)n2)c1C1CC1,.,.,.,1%,7%[9.04 µM],.
O=C(CCS(=O)(=O)c1ccc(F)cc1)N1CCN(c2ccccc2)CC1,3%,9%,-2%,-12%,?,0%
O=C1Nc2ccc(Br)cc2/C1=C/C(=O)c1ccccc1,?,?,-58%,4.6µM*,5.8µM*,?
Cc1cc(C)cc(NC(=O)CSc2oc(-c3ccccc3)nc2S(=O)(=O)c2ccccc2)c1,0%,.,-22%,23µM*,18µM*,.
CCOc1ccccc1NC(=O)CN(c1ccc(C)cc1)S(=O)(=O)c1c(C)noc1C,0%,-15%,3%,?,?,-13%
Cc1cccc(/C=N/NC(=O)c2cc(C3CC3)nc3ccccc23)n1,-13%,0%,1%,-18%,-9%,1%
N=c1c(S(=O)(=O)c2ccc(Br)cc2)cc2c(=O)n3ccccc3nc2n1Cc1ccco1,7.9µM*,-5%,-64%,6.5µM*,9.2µM*,-2%
O=C(Nc1ccccc1)C1=C[C@H](c2ccc(Br)cc2)C[C@H](OCc2ccc(CO)cc2)O1,?,-18%,-7%,?,29µM*,-3%
Nc1c(N(Cc2ccccc2)C(=O)COc2cccc(Cl)c2)c(=O)[nH]c(=O)n1Cc1ccccc1,-35%,11%,-51%,?,21µM*,8%
Cc1ccc(-c2nn(-c3ccccc3)cc2C=O)o1,-7%,?,-11%,?,?,18µM*
CC(C)C(=O)C1=Cc2cc([N+](=O)[O-])ccc2OC1N1CCOCC1 (configuration not stated),2%,-22%,-22%,26µM*,?,-19%
Cc1ccc(CNC(=O)CNC(=S)N(Cc2ccccc2)Cc2cccnc2)cc1,-9%,-17%,-7%,26µM*,?,-14%
CC(=O)Nc1cccc(NC(=O)C(=O)c2cn(CC(=O)N3CCCC3)c3ccccc23)c1,8%,0%,-1%,?,?,7%
Cc1nc2c(C)c(C)c(C)c(C)c2nc1C,-7%,10%,1%,-5%,7%,4%
SMILES,TGFb SMAD3 inh,HT1080NT lethal,HepG2 viability,TDP1 cell noCPT,TDP1 cell CPT,HT1080 IDH1KD tx
COc1ccc(N(C(=O)c2snc(C(N)=O)c2N)C(C(=O)NC2CCCC2)c2cccs2)cc1OC (configuration not stated),2%,17%,1%,1%,15%,21%
c1ccc2c(-c3nc(C4CCCCC4)no3)cc(-c3ccncc3)nc2c1,25%,3%,-2%,23µM*,?,7%
CCCCCc1cc(=O)oc2c(C(CCN(CC)CC)c3ccc(N(C)C)cc3)c(OC)cc(OC)c12 (configuration not stated),?,18µM*,-109%,16µM*,?,-25%
CCOC(=O)C(C)On1c(-n2nc(C)cc2C)nc2ccccc2c1=O (configuration not stated),-26%,?,-4%,?,?,?
Cc1cccc(N2CCN(C(=O)C3CCC(CNS(=O)(=O)c4cccs4)CC3)CC2)c1C (configuration not stated),-25%,-19%,-7%,13µM*,?,?
COCC(=O)N1CCC[C@@]2(CCN(C(=O)Nc3cccc(F)c3)C2)C1,.,.,.,-5%,11%,.
O=C(c1ccccc1)C1CCN(C(=O)c2ccc(Cl)cc2)CC1,?,0%,-33%,-28%,?,-5%
CC(C)c1c(C(=O)NCC(C)(C)N2CCOCC2)cnn1-c1nccc(-c2ccccc2F)n1,.,.,.,?,-14%[9.04 µM],.
COc1ccc(Cn2c(SCc3ccc(C(=O)NCCc4ccccc4)cc3)nc3cccnc32)cc1,-43%,.,-43%,?,?,.
CCCCCCNC(=O)c1c(O)c2cccc3c2n(c1=O)CCC3,6%,0%,-15%,29µM*,?,9%
CCOC(=O)Cn1nc(C)c(NC(=O)COc2ccccc2)c1C,-1%,11%,7%,?,-2%,2%
